Rows were chosen to be rich in hits. Some 10% of all compounds tested hit in one or more screens of this group.
NPR1 antag – human Npr1 receptor antagonism | P16066 | HEK293 hNpr1 GloSensor cGMP, ANP-stimulated luminescence | Potency, µM (doses to about 46.3 µM), without a hit: at the highest dose activity change, negative = inhibition, actives largely listed as inhibitors | actives 1.6% (n = 76,000); calls by dose curve; further: on the % scale 0 is the no-effect control and ±100 the full control effect; nearly all actives have a fitted effect of over 60% in size
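HEK293 cells stably expressing human Npr1 and cGMP GloSensor pGS-40F, loaded 2 h with 2% GloSensor reagent, given compound 30 min at room temperature. Luminescence read before and 20 min after 0.1 nM hNppA.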
HEK cytotox – cytotoxic compounds in HEK 293 cells; HEK 293 viability, ATP luminescence (CellTiter-Glo), 48-72 h; Potency, µM (series often up to 115 µM), inactives show at the top dose activity change, negative = cytotoxicity, actives largely listed as inhibitors; actives 6.6% (n = 94,000); further: on the % scale 0 is the no-effect control and ±100 the full control effect; nearly all actives have a fitted effect of over 60% in size
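HEK 293 cells at 250 cells/well were exposed to compounds by pintool transfer for 48 or 72 hr at 37 degree Celsius, 5% CO2. Viability was read as ATP-coupled luminescence with CellTiter-Glo after 10 min at room temperature.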
GPT2 inhibitor – blocks human glutamate pyruvate transaminase 2 | actives 0.25% (n = 100,000) | Recombinant GPT2, coupled pyruvate oxidase/HRP Amplex Red fluorescence | AID 1671188 | Q8TD30 | Potency, µM (series often up to 57.7 µM), for the others: at the top dose activity change, negative = inhibition, usual class: inhibitors; further: on the % scale 0 is the no-effect control and ±100 the full control effect; nearly all actives have a fitted effect of over 60% in size
Target sequence (Q8TD30 whole entry, looked up): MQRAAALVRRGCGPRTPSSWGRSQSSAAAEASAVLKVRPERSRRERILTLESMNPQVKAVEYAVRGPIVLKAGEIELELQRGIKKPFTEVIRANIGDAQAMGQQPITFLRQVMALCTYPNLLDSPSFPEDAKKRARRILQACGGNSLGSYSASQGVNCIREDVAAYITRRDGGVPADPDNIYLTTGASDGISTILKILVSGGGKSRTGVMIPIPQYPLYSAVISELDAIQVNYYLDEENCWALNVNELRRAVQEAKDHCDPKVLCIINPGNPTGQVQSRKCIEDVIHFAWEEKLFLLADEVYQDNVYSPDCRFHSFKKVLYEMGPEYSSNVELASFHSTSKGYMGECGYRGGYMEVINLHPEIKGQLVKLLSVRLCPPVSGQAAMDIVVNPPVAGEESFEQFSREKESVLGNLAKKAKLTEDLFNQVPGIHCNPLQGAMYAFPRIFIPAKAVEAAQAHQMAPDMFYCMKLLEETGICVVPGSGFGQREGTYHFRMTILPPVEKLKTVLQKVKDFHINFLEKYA
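Fluorescence of coupled pyruvate oxidase/HRP/Amplex Red system (50uM Amplex, 30 min, dark) reports pyruvate formed by GPT2. Enzyme reaction: 10ng/uL GPT2, 2mM L-alanine, 250uM a-KG, 30 min room temperature, pH 7.5; 50uM AOA control.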
NIH3T3 tox – cytotoxic compounds in NIH 3T3 cells; NIH 3T3 viability, CellTiter-Glo ATP luminescence, 48-72 h; Potency, µM (top dose mostly 96.7 µM), inactives show at the top dose activity change, negative = cytotoxicity, actives largely listed as inhibitors; actives 4.3% (n = 94,000); AID 1345082; further: on the % scale 0 is the no-effect control and ±100 the full control effect; nearly all actives have a fitted effect of over 55% in size
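NIH 3T3 cells at 400 cells/well received 23 nL of compound by pintool and were incubated 48 or 72 h at 37 °C. Viability was read as ATP-coupled CellTiter-Glo luminescence.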
FLuc inh-1 – inhibitors of firefly (Photinus pyralis) luciferase. AID 1347043. Potency, µM (series often up to 115 µM), usual class: inhibitors. purified P. pyralis luciferase, luminescence, biochemical. actives 2.5% (n = 76,000); further: on the % scale 0 is the no-effect control and ±100 the full control effect; nearly all actives have a fitted effect of over 65% in size
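Purified P. pyralis luciferase (10nM final) in 50mM Tris acetate pH 7.5, 10mM Mg acetate, 0.01% Tween-20, 0.05% BSA with 10uM D-luciferin and 10uM ATP. Compounds titrated qHTS. Luminescence imaged on CCD.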
FLuc SDR -ATP – stabilizes firefly luciferase without ATP; shares compounds with FLuc inh-1; Purified FLuc-C-HiBiT, Nano-Glo HiBiT luminescence, no ATP; Potency, µM (highest dose often 32.7 µM), inactives show at the top dose activation (signal gain), actives largely listed as activators; actives 7.8% (n = 1,300); AID 1963318; further: nearly all actives have a fitted effect of over 55% in size
FLuc SDR ATP – stabilizes firefly luciferase with ATP present; shares compounds with FLuc inh-1; purified FLuc-C-HiBiT + ATP, HiBiT complementation luminescence; Potency, µM (top dose mostly 32.7 µM), inactives show at the top dose activation (gain of signal), actives largely listed as activators; actives 8.7% (n = 1,300);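 further: signal reports ligand binding via conformational change of the enzyme rather than luciferase catalysis; % of control where 0% means no effect; nearly all actives have a fitted effect of over 55% in size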
FLuc inh-2 – firefly luciferase enzyme inhibition | shares compounds with FLuc inh-1 | purified FLuc-C-HiBiT enzyme, luciferin luminescence | Potency, µM (top dose mostly 32.7 µM), without a hit: at the top dose activity change, negative = inhibition, hits mostly inhibitors | actives 42% (n = 1,300); further: on the % scale 0 is the no-effect control and ±100 the full control effect; nearly all actives have a fitted effect of over 70% in size
* hit, by the source's call; i = inactive; ? = inconclusive; . = no result given; [ ] = dose if it differs, or a comment. Unless noted, the call rests on the fitted dose curve; in most records, active means well fitted curve in the direction sought with a large enough effect; inconclusive means small, poorly fitted or top-dose-only effect, or another doubt; inactive means no such curve, though single readings can be large; an effect the other way counts as inactive or inconclusive. Potency means the concentration at half of the fitted maximal effect.

SMILES	NPR1 antag	HEK cytotox	GPT2 inhibitor	NIH3T3 tox	FLuc inh-1	FLuc SDR -ATP	FLuc SDR ATP	FLuc inh-2
COc1ccc(-c2nnc3ccc(Nc4cccc(OC)c4)nn23)nc1	-11%[70.6 µM]	?	i	?	i	.	.	.
O=C(NCc1ccccc1Cl)c1nc2sccn2c1-c1ccc(F)cc1	.	-9%	i	-31%	.	.	.	.
CCN1CCN(c2nccc(Cl)n2)C(=O)C1	10%[70.6 µM]	-1%[172 µM]	-5%[88.5 µM]	-10%[138 µM]	i	.	.	.
CCn1nc(C)c(CN2CCCC(CNC(=O)c3cccc(OC)c3OC)C2)c1C (stereo unspecified)	3%	?	0%	-18%	i	.	.	.
Cc1ccc(-n2nc(C)c([C@@H]3C=C[C@@H](NC(=O)NCc4ccccc4)C3)c2C)cc1Cl	?	-23%[172 µM]	?	?	7.9µM*	19%[49.3 µM]	?	?
CCn1c(C2CCCN(C(=O)Nc3ccc4c(c3)OCCO4)C2)nn(C)c1=O (stereo unspecified)	-26%	8%	i	1%	6.3µM*	25%	18%	?
Nc1ccc(C(=O)N2CCCn3nc(C(=O)Nc4ccccc4)cc3C2)cn1	-5%	?	-12%	-26%	7.1µM*	?	?	?
COc1ccc(NC(=O)Nc2nnc(C)s2)cc1	.	.	.	.	.	24%	13%	?
CCOC(=O)C1(C)C=C(Nc2cccc(C(=O)O)c2)C(=O)N1c1ccccc1 (stereo unspecified)	.	.	.	.	.	10%	?	?
CCc1ccc(Nc2nc(-c3ccccc3F)no2)cc1	13µM*	?	-14%	?	2.5µM*	20%	19%	6.2µM*
O=C(c1cc(-c2ccc(F)cc2)nc2ccccc12)N1CCC(c2nc(C3CCOCC3)no2)C1 (stereo unspecified)	-8%	?	-2%	?	10µM*	?	17%	?
CC(=O)/C=C/C1(O)C(C)CC(O[C@@H]2O[C@H](CO)[C@@H](O)[C@H](O)[C@H]2O)CC1(C)C (stereo partly specified)	.	.	-16%[27.3 µM]	.	.	.	.	.
CCOC1CCCN(c2ncnc3c2cnn3-c2ccccc2)C1 (stereo unspecified)	.	.	.	.	.	21%	?	?
CCc1noc(-c2cn(C3CCCN(C(=O)c4ccc5c(c4)OCO5)C3)nn2)n1 (stereo unspecified)	-6%	-9%	i	-11%	i	.	.	.
Cn1c(=O)c2ccnn2c2ccc(C(=O)Nc3ccc4c(c3)OCCO4)cc21	-27%	35µM*	-6%	-19%	10µM*	26%	20%	9.9µM*
O=C(Nc1ccc(Cl)cc1Cl)c1ccn2cncc2c1	-6%[70.6 µM]	?	i	-7%[138 µM]	i	.	.	.
COCc1nnc2n1CCC(NC(=O)CCc1nc3ccccc3s1)CC2 (stereo unspecified)	0%	-15%	i	-2%	i	.	.	.
CCc1ccc(NC(=O)C2CCN(C(=O)c3ncn4c3COC(c3ccccc3)C4)CC2)cc1 (stereo unspecified)	-17%	?	3%	-27%	5µM*	13%	?	3.9µM*
CCOc1cccc2cc(-c3nc4ccc(C(=O)O)cc4[nH]3)c(=O)oc12	.	.	.	.	.	?	0.16µM*	0.16µM*
C[C@@H]1C(=O)O[C@H]2[C@H]1CC[C@@]1(C)Cc3sc(NC(=O)c4ccncc4)nc3[C@@H](C)[C@H]21	?	56µM*	?	?	0.5µM*	?	?	0.57µM*
COc1ccc(OC)c(NC(=O)c2ccc3c(c2)C(O)CCCCCN3C)c1 (stereo unspecified)	?	?	i	?	i	.	.	.
CN(Cc1ccccc1)Cc1cn([C@H]2CO[C@H]3[C@@H]2OC[C@@H]3NC(=O)c2ccco2)nn1	-1%[70.6 µM]	-26%[172 µM]	2%[88.5 µM]	-3%[174 µM]	i	.	.	.
COc1ccc2nc(C[C@@H]3C[C@@H](C(C)C)[C@H](CN4C(=O)C(C)=C(C)C4=O)C=C3C)[nH]c2c1	-17%	?	i	?	i	.	.	.
C[C@]12CCC(=O)C=C1[C@@H](O)C[C@@H]1[C@@H]2[C@@H](O)C[C@@]2(C)[C@H]1CC[C@]2(O)C(=O)CO	.	.	i	.	.	.	.	.
Nc1nc(N2CCC3(CC2)NC(=O)CC3C(=O)O)c2[nH]cnc2n1 (stereo unspecified)	2%	i	3%	-3%	i	13%	9%	4%
SMILES	NPR1 antag	HEK cytotox	GPT2 inhibitor	NIH3T3 tox	FLuc inh-1	FLuc SDR -ATP	FLuc SDR ATP	FLuc inh-2
COCCN(CCOC)C(=O)C1CCc2ncc(-c3ccc(F)cc3)n2C1 (stereo unspecified)	-15%	-5%	-8%	-22%	i	.	.	.
COCCn1c(C)cnc1CC1CCCN(C(=O)C2(c3ccc(OC)cc3)CC2)C1 (stereo unspecified)	-5%	-3%	i	-6%	i	.	.	.
O=[S+]([O-])(Nc1nncs1)c1ccc2c(c1)OCCN(Cc1ccncc1)C2	-3%[70.6 µM]	4%[172 µM]	-24%[88.5 µM]	?	i	.	.	.
Cc1oc(C(O)c2ccccc2F)nc1C(=O)Nc1ccc(N2CCOCC2)cc1 (stereo unspecified)	-2%[70.6 µM]	?	i	-25%[138 µM]	10µM*	?	?	16µM*
O=C(CCc1ccccc1)N1CCOc2ccc(CN3CCc4ccccc4C3)cc2C1	-3%	?	3%	?	i	.	.	.
Cc1ccc2nc(-c3ccc(NC(=O)COc4ccc(Br)cc4Br)cc3)sc2c1	.	.	.	.	.	?	?	3.5µM*
CC(C)(C)NC(=O)C[C@@H]1CCNC[C@@H]1Cc1cc(COc2ccccc2)on1	5%[70.6 µM]	?	-6%[88.5 µM]	-17%[174 µM]	i	.	.	.
COCCN1C(=O)c2ccccc2C(C(=O)NCCc2ccc(Cl)cc2)C12CCCC2 (stereo unspecified)	-16%	?	i	-28%	i	.	.	.
Cc1cc(S(=O)(=O)N(C)CC2CCOC2)ccc1Cl (stereo unspecified)	-1%	8%	i	i	i	.	.	.
COc1ccc(-c2noc([C@@H]3C[C@@H](O)CN3Cc3cc4ccccc4o3)n2)cc1	?	-11%[172 µM]	-3%[88.5 µM]	-9%[174 µM]	5µM*	18%[49.3 µM]	?	16µM*
COc1ccccc1NC(=O)Cn1c(C)ccc(NC(=O)Nc2ccc(C)cc2)c1=O	?	?	i	22µM*	0.63µM*	?	?	0.7µM*
CCOc1ccc(NC(=O)Nc2cccc(C(=O)O)c2)cc1	.	.	.	.	.	4.4µM*	0.007µM*	0.0088µM*
